From PubChem BioAssay come the findings set out here.

Each structure is given as a SMILES string. Values joined by “and” are separate entries in the source; they are usually repeats but may differ in a detail not shown here. Equal values may be shown once. Some compounds were tested as several samples or in several runs, with calls that do not always agree. Active and inactive are the calls of the source.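 Rule for the calls, unless noted: active = compounds whose cell count with miR-34 switched on is under 0.7 times the count with it off; inactive = the rest.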

Experiment [1] in a line: viability loss with induced miR-34 in A549 – imaging, A549 dox-inducible miR-34, nuclei and caspase counts, primary screen (AID 1347080). Note: test concentration not given here. To be noted: A549 miR-34 inducible, Hoechst nuclei count, 48 h.
Experiment [2] can be described thus: MELAS cybrid and Rieske KO viability enhancers – cell-based, MELAS cybrids, Rieske KO mouse fibroblasts, CellTiter-Glo, primary screen (AID 1508586;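 active = mean z-score across replicates of 1.96 or higher in either the MELAS or the Rieske mutant cell line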;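 note: test concentration not given here; z relative to plate mean and SD of compound and empty wells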). To be noted: low glucose. On the technique in general: Cellular ATP, detected with luciferase, serves as a proxy for viable cell number.
Experiment [3] is described as follows: galactose survival enhancers in mitochondrial complex I cybrids – cell-based, galactose medium, ATP luminescence, primary screen (AID 1645843;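 active = z-score of at least 1.8 in each of two replicates, scored against plate mean and spread of sample wells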;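 note: positive z means more ATP and so rescue of galactose-driven cybrid death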). The following applies: complex I mutant cybrid cells, 72 h, stronger effect = higher value.
Where [4] appears, read: stronger effect = lower value, cell number ratio, induced over uninduced.
[5] abbreviates: measured here: relative caspase fold change +Dox/-Dox.
The mark [6] stands for this setting: measured here: total cells with miR-34 induction, stronger effect = lower value.
Where [7] appears, read: measured here: total cells without miR-34 induction.
Setting [8] is: MELAS cybrid survival, CellTiter-Glo 48 h, stronger effect = higher value.
The mark [9] stands for this setting: Rieske KO mouse fibroblast survival, CellTiter-Glo 72 h.

On to `COc1ccc2[nH]cc(CCC(=O)O)c2c1`, for which the fold change in experiment [1] (setting [4]) is 0.879 (inactive); in experiment [1] (setting [5]), 0.282. In addition, the figures for the cell count in experiment [1] (setting [6]) and in experiment [1] (setting [7]) were 8310 and 9460, respectively. Moreover, the values for the z-score in experiment [2] (setting [8]), in experiment [2] (setting [9]) and in experiment [3] were 0.323 (inactive), -0.35 and 0.275 (inactive), respectively.

With `Cc1csc2ncnc(-c3cccc4cccnc34)c12`, the fold change was 0.931 (inactive) in experiment [1] (setting [4]) and 0.756 in experiment [1] (setting [5]). For the same compound, the cell count was 8530 in experiment [1] (setting [6]) and 9170 in experiment [1] (setting [7]). Moreover, the z-score in experiment [2] (setting [8]) is -0.57 (inactive); in experiment [2] (setting [9]) it was -0.471; in experiment [3] it was -0.505 (inactive).

For the compound `O=C(O)CCc1c[nH]c2ccccc12`, the results for the fold change in experiment [1] (setting [4]) and in experiment [1] (setting [5]) were 0.896 (inactive) and 0.538, respectively. Also, the cell count in experiment [1] (setting [6]) amounted to 8830; in experiment [1] (setting [7]), 9860. The z-score in experiment [2] (setting [8]) is 0.524 (inactive); in experiment [2] (setting [9]), -0.334; in experiment [3], 0.56 (inactive).

`Cc1nc2ccc(CN(C)c3ccc(C(=O)NC(CCC(=O)O)C(=O)O)s3)cc2c(=O)[nH]1` (centres undefined): the fold change is 1.21 (inactive) and 1.1 (inactive) in experiment [1] (setting [4]); 1.12 and 0.742 in experiment [1] (setting [5]). In addition, the cell count in experiment [1] (setting [6]) is 1780 and 1710; in experiment [1] (setting [7]), 1470 and 1560. The figures for the z-score in experiment [2] (setting [8]), in experiment [2] (setting [9]) and in experiment [3] were -0.603 (inactive), -0.121 and -1.03 (inactive), respectively.

Regarding `Cc1cc(-c2cnn(C)c2)nc(N)n1`, the fold change was 0.853 (inactive) in experiment [1] (setting [4]) and 1.79 in experiment [1] (setting [5]). The values for the cell count in experiment [1] (setting [6]) and in experiment [1] (setting [7]) were 8800 and 10300, respectively. Also, the values for the z-score in experiment [2] (setting [8]), in experiment [2] (setting [9]) and in experiment [3] were -0.132 (inactive), -0.642 and -0.56 (inactive), respectively.

In the case of `CN1CCC(CN(C)Cc2ccc(-c3nc(-c4cccnc4)cc(=O)[nH]3)cc2)CC1`, the fold change is 0.831 (inactive) in experiment [1] (setting [4]) and 1.62 in experiment [1] (setting [5]). Besides, the cell count amounted to 8360 in experiment [1] (setting [6]) and 10100 in experiment [1] (setting [7]). For the same compound, the z-score in experiment [2] (setting [8]) was 0.139 (inactive); in experiment [2] (setting [9]) it was 0.0765; in experiment [3], -0.51 (inactive).

As to `CCC1C(=O)N(C)CCN1C(=O)Nc1nc(C)ns1` (centres undefined), the figures for the fold change in experiment [1] (setting [4]) and in experiment [1] (setting [5]) were 1.02 (inactive) and 1.35, respectively. Further, the results for the cell count in experiment [1] (setting [6]) and in experiment [1] (setting [7]) were 8670 and 8510, respectively. The figures for the z-score in experiment [2] (setting [8]), in experiment [2] (setting [9]) and in experiment [3] were -0.0427 (inactive), -0.105 and -0.49 (inactive), respectively.

On to `CCc1nc(NC(=O)N(C)Cc2cccc(-n3cccn3)c2)nn1C`, for which the fold change in experiment [1] (setting [4]) is 0.843 (inactive); in experiment [1] (setting [5]), 1.39. Further, the cell count came to 7990 in experiment [1] (setting [6]) and 9480 in experiment [1] (setting [7]). Also, the z-score in experiment [2] (setting [8]) is 0.262 (inactive); in experiment [2] (setting [9]), -0.471; in experiment [3], -0.535 (inactive).

Regarding `Cc1cccc(-n2cnc3cc(N)ccc32)c1`, the figures for the fold change in experiment [1] (setting [4]) and in experiment [1] (setting [5]) were 0.889 (inactive) and 1.07, respectively. The cell count came to 8160 in experiment [1] (setting [6]) and 9170 in experiment [1] (setting [7]). The z-score in experiment [2] (setting [8]) is 1.59 (inactive); in experiment [2] (setting [9]) it was 0.221; in experiment [3] it was 0.94 (inactive).

In the case of `Cc1ccc(-c2noc([C@@]34CC[C@@](C)(C(=O)O3)C4(C)C)n2)cc1Cl`, the fold change in experiment [1] (setting [4]) is 0.896 (inactive); in experiment [1] (setting [5]) it was 1.34. The cell count in experiment [1] (setting [6]) was found to be 8140; in experiment [1] (setting [7]) it was 9090. The figures for the z-score in experiment [2] (setting [8]), in experiment [2] (setting [9]) and in experiment [3] were -0.00199 (inactive), -1.05 and -0.54 (inactive), respectively.

Turning to `Cc1ccccc1-n1cc(-c2ccnc(NCCC3(O)CCN(C)CC3)n2)cn1`, the fold change in experiment [1] (setting [4]) is 0.797 (inactive); in experiment [1] (setting [5]), 1.49. Moreover, the cell count worked out at 8470 in experiment [1] (setting [6]) and 10600 in experiment [1] (setting [7]). Further, the z-score in experiment [2] (setting [8]) is 0.152 (inactive); in experiment [2] (setting [9]), -0.0851; in experiment [3], -0.43 (inactive).

On to `O=S(=O)(O)CCN1CCOCC1`, for which the results for the fold change in experiment [1] (setting [4]) and in experiment [1] (setting [5]) were 0.906 (inactive) and 0.601, respectively. In addition, the results for the cell count in experiment [1] (setting [6]) and in experiment [1] (setting [7]) were 8760 and 9670, respectively. The z-score was -0.907 (inactive) in experiment [2] (setting [8]), -0.75 in experiment [2] (setting [9]) and 0.715 (inactive) in experiment [3].

Consider `Oc1ccc(C=Cc2cc(O)cc(O)c2)cc1`, for which the fold change in experiment [1] (setting [4]) was 2.61 (inactive) and 0.913 (inactive); in experiment [1] (setting [5]), 1.12 and 0.945. For the same compound, the cell count in experiment [1] (setting [6]) is 6320 and 7520; in experiment [1] (setting [7]), 2420 and 8230. In addition, the z-score is -0.411 (inactive) in experiment [2] (setting [8]), 0.338 in experiment [2] (setting [9]) and 1.1 (inactive) in experiment [3].

Regarding `CN(Cc1noc(C2CCCC2)n1)C(=O)c1nc(=O)[nH]c2ccccc12`, the fold change in experiment [1] (setting [4]) was 0.914 (inactive); in experiment [1] (setting [5]), 1.01. The cell count in experiment [1] (setting [6]) was 8520; in experiment [1] (setting [7]), 9320. The values for the z-score in experiment [2] (setting [8]), in experiment [2] (setting [9]) and in experiment [3] were -0.339 (inactive), 0.124 and -0.525 (inactive), respectively.

For `CNC1CCC(c2ccc(Cl)c(Cl)c2)c2ccccc21` (centres undefined), the fold change in experiment [1] (setting [4]) is 0.897 (inactive) and 0.972 (inactive); in experiment [1] (setting [5]), 1.54 and 0.385. For the same compound, the cell count in experiment [1] (setting [6]) was 3400 and 7100; in experiment [1] (setting [7]), 3800 and 7300. In addition, the z-score in experiment [2] (setting [8]) was -0.116 (inactive); in experiment [2] (setting [9]), -0.231; in experiment [3], -1.88 (inactive).

For `CCOC(=O)C1=C(C)NC(C)=C(C(=O)OCC)C1c1ccccc1C=CC(=O)OC(C)(C)C`, the fold change was 0.635 (active) and 0.971 (inactive) in experiment [1] (setting [4]); 1.57 and 0.602 in experiment [1] (setting [5]). Also, the cell count in experiment [1] (setting [6]) was 2050 and 7220; in experiment [1] (setting [7]), 3220 and 7430. Also, the figures for the z-score in experiment [2] (setting [8]), in experiment [2] (setting [9]) and in experiment [3] were -0.107 (inactive), -0.188 and -1.44 (inactive), respectively.

For the compound `CN(C)c1ccc(N=Nc2ccccc2C(=O)O)cc1`, the fold change in experiment [1] (setting [4]) was 0.742 (inactive); in experiment [1] (setting [5]) it was 0.761. Besides, the cell count in experiment [1] (setting [6]) turned out to be 2520; in experiment [1] (setting [7]), 3400. Further, the z-score is -1.2 (inactive) in experiment [2] (setting [8]), 0.626 in experiment [2] (setting [9]) and -0.36 (inactive) in experiment [3].

`Nc1ccc(Sc2ccc(N3C(=O)c4ccc(N)cc4C3=O)cc2)cc1`: the fold change in experiment [1] (setting [4]) is 0.816 (inactive); in experiment [1] (setting [5]), 1.86. The cell count in experiment [1] (setting [6]) is 8200; in experiment [1] (setting [7]) it was 10000. Further, the values for the z-score in experiment [2] (setting [8]), in experiment [2] (setting [9]) and in experiment [3] were 0.874 (inactive), 0.253 and -0.975 (inactive), respectively.

For the compound `O=C(Nc1nncs1)NC1Cc2ccccc2C1`, the fold change is 0.87 (inactive) in experiment [1] (setting [4]) and 1.52 in experiment [1] (setting [5]). In addition, the cell count is 8130 in experiment [1] (setting [6]) and 9340 in experiment [1] (setting [7]). Besides, the figures for the z-score in experiment [2] (setting [8]), in experiment [2] (setting [9]) and in experiment [3] were -0.741 (inactive), -0.221 and -0.6 (inactive), respectively.

As to `Cc1nsc(NC(=O)N(C)Cc2cn[nH]c2-c2ccc(F)cc2)n1`, the fold change in experiment [1] (setting [4]) was 0.916 (inactive); in experiment [1] (setting [5]), 0.879. For the same compound, the values for the cell count in experiment [1] (setting [6]) and in experiment [1] (setting [7]) were 9230 and 10100, respectively. The z-score in experiment [2] (setting [8]) is 0.225 (inactive); in experiment [2] (setting [9]), -0.278; in experiment [3], -0.49 (inactive).

`Cc1cnc(NCCCn2cccn2)nc1-c1cnn(C)c1`: the fold change in experiment [1] (setting [4]) was 0.862 (inactive); in experiment [1] (setting [5]), 1.64. Also, the cell count came out at 9190 in experiment [1] (setting [6]) and 10700 in experiment [1] (setting [7]). The z-score was -0.223 (inactive) in experiment [2] (setting [8]), -0.0144 in experiment [2] (setting [9]) and -0.51 (inactive) in experiment [3].

`CCNC(=O)c1cccnc1N1CCN(c2ccc(Cl)cc2)CC1`: the fold change in experiment [1] (setting [4]) is 0.873 (inactive); in experiment [1] (setting [5]), 0.821. Also, the figures for the cell count in experiment [1] (setting [6]) and in experiment [1] (setting [7]) were 7830 and 8970, respectively. Further, the z-score is -0.247 in experiment [2] (setting [8]), 2.02 in experiment [2] (setting [9]) and 0.35 (inactive) in experiment [3].
